Source: PubChem BioAssay (National Center for Advancing Translational Sciences (NCATS))
TDP1 cell noCPT – qHTS for Inhibitors of human tyrosyl-DNA phosphodiesterase 1 (TDP1): qHTS in cells in absence of CPT. DT40 Tdp1-/- hTDP1 cells, no CPT, ATP luminescence, 48 h. Potency, µM (doses to about 46.2 µM), usual class: inhibitors. 15% of 420,000 active; also: nearly all actives have a fitted effect of over 55% in size
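Stably hTDP1-transfected Tdp1-null chicken DT40 cells were treated with library compounds minus camptothecin and grown for at least 48 hr at 37 °C, after which cellular ATP was quantified by luminescence.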
TDP1 cell CPT – growth inhibition of DT40 Tdp1-/-;hTDP1 cells with camptothecin (screen for TDP1 inhibitors). chicken DT40 Tdp1-/-;hTDP1 cells + 20 nM CPT, ATP luminescence, 48 h. Potency, µM (titrated, usually from 46.2 µM), most hits filed as inhibitors. 12% of 420,000 active. AID 686979; also: nearly all actives have a fitted effect of over 55% in size
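Cell growth measured by CellTiter-Glo luminescence after a minimum 48 h, 37 C compound exposure with 20 nM CPT in Tdp1-knockout DT40 cells stably expressing hTDP1, seeded 400/well; qHTS titration format.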
Gal4-VP16 FLuc – counter-screen for ROR gamma inhibitors: Gal4-VP16 reporter; 3.5% of 310,000 active; Potency, µM (series often up to 53.6 µM), actives largely listed as inhibitors; AID 2546; Drosophila S2 Gal4-VP16 UAS-luciferase, luminescence, 20 h;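 also: Gal4-VP16 expression switched on by copper sulfate through the metallothionein promoter; nearly all actives have a fitted effect of over 50% in size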
LDHA block – blocks human lactate dehydrogenase A. activity change, % (values are at about 110 or 230 µM). 0.15% of 480,000 active. purified LDHA, NADH/diaphorase-resazurin fluorescence; hits give low values; in the data active = activity change below about -30%; inconclusive = mostly about -25% to -30%
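Human LDH5 at 2 nM final in Tris HCl pH 7.4 with 0.06 mM NADH and 0.2 mM pyruvate, reacted 5 minutes at room temperature. Remaining NADH coupled via diaphorase/resazurin; resorufin fluorescence read at 0 and 20 minutes, normalized to enzyme-free and DMSO wells.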
IL1B secr inh – blocks inflammasome-driven IL-1 beta release. 4.7% of 360,000 active. AID 743279. activity change, % at 57.5 µM. THP-1 LPS/ATP IL-1B secretion, AlphaLISA, 16 h; hits give low values; in the data active = activity change below about -50%; inconclusive = mostly about -30% to -49%
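Secreted IL-1B measured by AlphaLISA bead assay after 16 h compound exposure of THP-1 cells; compounds (final up to 57.5 uM) added 1 h before LPS (250 ng/mL) and ATP (1.25 mM) stimulation; lower signal means less secretion.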
RORgamma inh – blocks mouse ROR gamma transcriptional activity; P51450; Drosophila S2 Gal4-RORgamma UAS-luciferase reporter, 20 h; Potency, µM (top dose mostly 53.6 µM), most hits filed as inhibitors; 5.4% of 310,000 active; also: nearly all actives have a fitted effect of over 60% in size
Target sequence (P51450 whole entry, looked up, the tested form may be a part): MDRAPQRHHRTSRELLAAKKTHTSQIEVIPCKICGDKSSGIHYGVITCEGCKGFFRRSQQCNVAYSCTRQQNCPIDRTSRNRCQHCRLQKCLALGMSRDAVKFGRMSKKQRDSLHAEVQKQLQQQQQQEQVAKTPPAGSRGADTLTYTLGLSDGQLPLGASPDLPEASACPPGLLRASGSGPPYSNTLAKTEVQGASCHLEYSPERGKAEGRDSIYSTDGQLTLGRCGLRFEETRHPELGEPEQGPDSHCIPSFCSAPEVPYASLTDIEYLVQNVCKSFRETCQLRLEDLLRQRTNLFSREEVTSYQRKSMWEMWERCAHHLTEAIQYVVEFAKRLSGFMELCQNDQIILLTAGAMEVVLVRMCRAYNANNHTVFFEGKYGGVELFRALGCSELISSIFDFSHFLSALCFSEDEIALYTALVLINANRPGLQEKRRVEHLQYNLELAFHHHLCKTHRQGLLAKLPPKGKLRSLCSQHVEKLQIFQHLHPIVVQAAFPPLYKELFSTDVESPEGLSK
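Schneider cells (Drosophila), stable Gal4 DBD–ROR gamma + UAS-luc; 1 hr cmpd preincubation; Cu2+ induction 700 uM final; 20 hr ambient; luminescence.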
Hits are given with their value; 0 = inactive; ? = inconclusive; - = not tested or not shown. The list is not random: actives were taken first. Their share in the collection is about 18%. Unless noted, calls follow the shape of the dose curve; as a rule, active = well fitted curve in the direction sought with a large enough effect; inconclusive = small, poorly fitted or top-dose-only effect, or another doubt; inactive = no such curve, though single readings can be large; an effect the other way counts as inactive or inconclusive.

SMILES	TDP1 cell noCPT	TDP1 cell CPT	Gal4-VP16 FLuc	LDHA block	IL1B secr inh	RORgamma inh
O=C(Nc1ccc(Cl)cc1)c1nc[nH]c1C(=O)NCCN(CCNC(=O)c1[nH]cnc1C(=O)Nc1ccc(Cl)cc1)CCNC(=O)c1[nH]cnc1C(=O)Nc1ccc(Cl)cc1	?	?	-	0	0	-
CCOc1ccccc1C(=O)N(Cc1ccc(N(C)C)cc1)Cc1ccco1	16.4µM	?	-	0	-	-
CC(C)(C)c1ccc(C(=O)CS(=O)(=O)c2ccccc2)cc1	16µM	?	0	0	0	0
O=C(NC1CCN(C(=O)Nc2cccc(Cl)c2)CC1)c1ccccc1	?	0	0	0	0	0
COc1ccc(-n2c(SCC(=O)NCc3ccccc3)nc3c([nH]c4ccccc43)c2=O)cc1	?	18µM	-	0	-	-
CCc1ccc(C2CC(=O)N3CN(Cc4ccccc4)CSC3=C2C#N)cc1 (stereo unspecified)	-	-	-	0	-	-
Cc1cc(C)cc(-n2c(SCC(=O)Nc3ccccc3F)nc3c(oc4ccccc43)c2=O)c1	7.3µM	16µM	-	0	-	-
CCN(C[C@H]1N[C@@](C)(C(=O)OC)[C@H]2C(=O)N(Cc3ccccc3)C(=O)[C@@H]12)C(=O)c1ccc(C(C)(C)C)cc1	16µM	?	-	0	0	-
COc1cccc2cc(C(=O)Nc3ccccc3O)c(=O)oc12	-	-	-	0	-	-
COc1ccc(OC)c(NC(=O)c2ccc(CN3CCOCC3)cc2)c1	0	0	0	0	0	0
CCOc1ccccc1C(=O)NCC(=O)OCc1csc(CC(=O)Nc2ccc(C)cc2)n1	0	?	-	0	0	-
COc1ccc(Cl)cc1NC(=O)CSC1=Nc2ccccc2C2=NC(CC(=O)NC3CCCCC3)C(=O)N12 (stereo unspecified)	0	18µM	-	0	-	-
OC(COc1ccc(Br)cc1)CN1CCOCC1 (stereo unspecified)	0	0	0	0	0	0
CCn1c(=O)c2sccc2n2c(CCCC(=O)N3CCN(c4cccc(Cl)c4)CC3)nnc12	16µM	18µM	-	0	-	-
COc1ccccc1Oc1c(C)oc2cc(OCC(=O)Nc3cccc(NC(C)=O)c3)ccc2c1=O	-	-	-	0	-	-
O=C(/C=C/c1ccc(F)cc1)NC(=S)Nc1ccccc1O	18µM	?	?	0	?	?
O=C(N/N=C/c1ccccc1)NC1CCCCC1	?	?	0	0	0	0
CC(C)NC(=O)NCc1ccc(C(=O)NCC2(c3ccccc3)CCCC2)cc1	-	-	-	0	-	-
CCOC(=O)N1CCN(C(=O)CSCC(=O)Nc2nc(-c3ccc(C)cc3)cs2)CC1	11.6µM	16.4µM	0	0	0	?
Cc1ccc(N2CCN(C(=O)C3CCN(c4ncnc5c4nc4n5CCCCC4)CC3)CC2)c(C)c1	?	20.6µM	-	0	-	-
CCN(CC)CCCn1c(-c2ccccc2)nc2c(NCc3ccccc3)nc(C)nc21	-	-	0	-	-	0
CC(CN(CCN(C)C)Cc1ccccc1)c1ccccc1 (stereo unspecified)	-	-	-	0	-	-
Cc1nc(-c2ccc(F)cc2)c(CC(=O)Nc2ccc(C)c(S(=O)(=O)N3CCOCC3)c2)s1	?	10µM	0	0	0	?
CCCCOc1ccc(C(N)C(=O)OCC)cc1 (stereo unspecified)	-	-	-	0	-	-
CC[C@H](C)[C@@H](NC(=O)O[C@@H]1C(=O)c2cc(OC)ccc2O[C@H]1c1ccc(OC)c(Br)c1)C(=O)OC	18µM	?	0	0	?	0
SMILES	TDP1 cell noCPT	TDP1 cell CPT	Gal4-VP16 FLuc	LDHA block	IL1B secr inh	RORgamma inh
Cc1ccc(S(=O)(=O)n2nc(C)c(Br)c2C)c(C)c1C	20.6µM	?	0	0	0	0
COc1ccc(C(C[N+](=O)[O-])c2c(-c3ccccc3)cc3ccccn23)cc1OC (stereo unspecified)	15µM	7.3µM	?	0	0	8.9µM
CC(C)c1nc(C#N)c(NCC(c2ccccc2Cl)N2CCOCC2)o1 (stereo unspecified)	-	-	-	0	-	-
Cc1ccc2nsnc2c1NC(=O)c1ccc(Cl)cc1Cl	-	-	-	0	-	-
CCOC(=O)C1=C(CN2CCN(c3ccccn3)CC2)NC(=O)NC1c1ccc(OCC)cc1 (stereo unspecified)	-	-	-	0	-	-
O=C(O)c1cccc(Nc2nc(-c3cccnc3)nc3ccccc23)c1	?	?	0	0	0	0
CCOC(=O)c1ccc(NC(C)=O)o1	-	-	-	0	-	-
Cn1nc(C(C)(C)C)cc1C(=O)Sc1cccc(Br)c1	10µM	3.7µM	0	0	-81	?
Cc1nnc(N/N=C/C(C)c2ccccc2)[nH]c1=O (stereo unspecified)	0	0	0	0	-99.8	0
CCOc1cc(NC(=S)NCC2CCCO2)c(OCC)cc1NC(=O)c1ccc(C)cc1 (stereo unspecified)	0	0	3.98µM	0	0	3.16µM
S=C(NCC1CCCO1)Nc1ccc(Cl)cc1Cl (stereo unspecified)	0	0	?	0	0	16µM
FC(F)(F)c1ccc(NC(=S)NC2CCCCC2)cc1	18µM	?	?	0	-100	4.5µM
O=C(NCc1ccncc1)c1cc(-c2ccncc2)nc2ccccc12	-	-	-	0	-	-
Cc1cccc(N2CC(C(=O)OCC(=O)c3c(N)n(CC(C)C)c(=O)n(C)c3=O)CC2=O)c1C (stereo unspecified)	?	?	-	0	0	-
CN(CC(=O)Nc1cccc(F)c1)C(=O)CCC1CCCCC1	?	?	-	0	0	-
COc1cc(C2CC(=O)Nc3c2c(C)nn3-c2ccc3nncn3n2)cc(OC)c1OC (stereo unspecified)	-	-	-	0	-	-
O=C(CCSc1ccccc1)Nc1nnc(-c2cccs2)o1	0	0	10µM	0	0	4.47µM
Cc1c(C(=O)C(=O)N2CC=C(c3ccccc3)CC2)c2ccccc2n1C	2.6µM	2.9µM	0	0	0	?
O=C(COc1ccccc1)Nc1cccc(-c2ccc(N3CCOCC3)nn2)c1	9.2µM	?	-	0	0	-
O=C(NCCc1ccccn1)c1cc(-c2ccccc2)nc2ccccc12	-	-	-	0	-	-
COc1ccc(C2(CNC(=O)/C=C\c3ccco3)CCCC2)cc1OC	29µM	18µM	?	0	0	?
CC(=O)CCC1C2C(O)C(C(C)C)C(OC(=O)/C=C/c3ccccc3)CC12C (stereo unspecified)	26µM	18µM	?	0	0	0
